Laboratory results reported in the supplement of paper PMC4466140.

molecular target: AgAbp1; test: SPOT peptide array binding signal intensity (averaged, normalized) (arbitrary units (background-subtracted, floor 0; scale differs between SH3 domains)); higher = stronger binding of the SH3 domain to the peptide
How it was run: (§1)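 E. coli BL21(DE3) was used to express GST-fused SH3 domains from four yeast species, which were then purified on glutathione Sepharose. These were incubated at 10 μg/ml in TBS-based blocking buffer overnight at 4°C on cellulose membranes carrying synthetic 15-mer peptides, in which cysteines were replaced by serines. Binding signal is the replicate average of normalized, background-subtracted spot intensity, in arbitrary units that differ between domains.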

Binder | SPOT peptide array binding signal intensity
PPIPNAPLSPAPAVP | 1

molecular target: AgBbc1; test: as above
How it was run: as §1

Binder | SPOT peptide array binding signal intensity
PPIPNAPLSPAPAVP | ≤ 0

molecular target: AgBem1-D1; test: as above
How it was run: as §1

Binder | SPOT peptide array binding signal intensity
PPIPNAPLSPAPAVP | 18.5

molecular target: AgBzz1-D1; test: as above
How it was run: as §1

Binder | SPOT peptide array binding signal intensity
PPIPNAPLSPAPAVP | ≤ 0

molecular target: AgBzz1-D2; test: as above
How it was run: as §1

Binder | SPOT peptide array binding signal intensity
PPIPNAPLSPAPAVP | ≤ 0

molecular target: AgCyk3; test: as above
How it was run: as §1

Binder | SPOT peptide array binding signal intensity
PPIPNAPLSPAPAVP | ≤ 0

molecular target: AgFus1; test: as above
How it was run: as §1

Binder | SPOT peptide array binding signal intensity
PPIPNAPLSPAPAVP | 2

molecular target: AgHof1; test: as above
How it was run: as §1

Binder | SPOT peptide array binding signal intensity
PPIPNAPLSPAPAVP | 1

molecular target: AgHse1; test: as above
How it was run: as §1

Binder | SPOT peptide array binding signal intensity
PPIPNAPLSPAPAVP | 2.5

molecular target: AgLsb1; test: as above
How it was run: as §1

Binder | SPOT peptide array binding signal intensity
PPIPNAPLSPAPAVP | 3

molecular target: AgLsb4; test: as above
How it was run: as §1

Binder | SPOT peptide array binding signal intensity
PPIPNAPLSPAPAVP | 9

molecular target: AgMyo5; test: as above
How it was run: as §1

Binder | SPOT peptide array binding signal intensity
PPIPNAPLSPAPAVP | 1300

molecular target: AgNbp2; test: as above
How it was run: as §1

Binder | SPOT peptide array binding signal intensity
PPIPNAPLSPAPAVP | 3.5

molecular target: AgRvs167; test: as above
How it was run: as §1

Binder | SPOT peptide array binding signal intensity
PPIPNAPLSPAPAVP | 0.167

molecular target: AgSho1; test: as above
How it was run: as §1

Binder | SPOT peptide array binding signal intensity
PPIPNAPLSPAPAVP | ≤ 0

molecular target: AgSla1-D1-D2; test: as above
How it was run: as §1

Binder | SPOT peptide array binding signal intensity
PPIPNAPLSPAPAVP | 1

molecular target: AgSla1-D3; test: as above
How it was run: as §1

Binder | SPOT peptide array binding signal intensity
PPIPNAPLSPAPAVP | ≤ 0

molecular target: CaAbp1-D1; test: as above
How it was run: as §1

Binder | SPOT peptide array binding signal intensity
PPIPNAPLSPAPAVP | ≤ 0

molecular target: CaAbp1-D2; test: as above
How it was run: as §1

Binder | SPOT peptide array binding signal intensity
PPIPNAPLSPAPAVP | ≤ 0

molecular target: CaBbc1; test: as above
How it was run: as §1

Binder | SPOT peptide array binding signal intensity
PPIPNAPLSPAPAVP | 2

molecular target: CaBem1-D1; test: as above
How it was run: as §1

Binder | SPOT peptide array binding signal intensity
PPIPNAPLSPAPAVP | 7

molecular target: CaBzz1-D1; test: as above
How it was run: as §1

Binder | SPOT peptide array binding signal intensity
PPIPNAPLSPAPAVP | ≤ 0

molecular target: CaBzz1-D2; test: as above
How it was run: as §1

Binder | SPOT peptide array binding signal intensity
PPIPNAPLSPAPAVP | 10.5

molecular target: CaCyk3; test: as above
How it was run: as §1

Binder | SPOT peptide array binding signal intensity
PPIPNAPLSPAPAVP | ≤ 0

molecular target: CaFus1; test: as above
How it was run: as §1

Binder | SPOT peptide array binding signal intensity
PPIPNAPLSPAPAVP | 59

molecular target: CaHof1; test: as above
How it was run: as §1

Binder | SPOT peptide array binding signal intensity
PPIPNAPLSPAPAVP | ≤ 0

molecular target: CaHse1; test: as above
How it was run: as §1

Binder | SPOT peptide array binding signal intensity
PPIPNAPLSPAPAVP | 0.5

molecular target: CaLsb1; test: as above
How it was run: as §1

Binder | SPOT peptide array binding signal intensity
PPIPNAPLSPAPAVP | ≤ 0

molecular target: CaLsb4; test: as above
How it was run: as §1

Binder | SPOT peptide array binding signal intensity
PPIPNAPLSPAPAVP | ≤ 0

molecular target: CaMyo5; test: as above
How it was run: as §1

Binder | SPOT peptide array binding signal intensity
PPIPNAPLSPAPAVP | 952

molecular target: CaNbp2; test: as above
How it was run: as §1

Binder | SPOT peptide array binding signal intensity
PPIPNAPLSPAPAVP | 15.5

molecular target: CaRvs167; test: as above
How it was run: as §1

Binder | SPOT peptide array binding signal intensity
PPIPNAPLSPAPAVP | ≤ 0

molecular target: CaRvs167-3; test: as above
How it was run: as §1

Binder | SPOT peptide array binding signal intensity
PPIPNAPLSPAPAVP | 2.5

molecular target: CaSho1; test: as above
How it was run: as §1

Binder | SPOT peptide array binding signal intensity
PPIPNAPLSPAPAVP | 9

molecular target: CaSla1-D1-D2; test: as above
How it was run: as §1

Binder | SPOT peptide array binding signal intensity
PPIPNAPLSPAPAVP | ≤ 0

molecular target: CaSla1-D3; test: as above
How it was run: as §1

Binder | SPOT peptide array binding signal intensity
PPIPNAPLSPAPAVP | ≤ 0

molecular target: ScAbp1; test: as above
How it was run: as §1

Binder | SPOT peptide array binding signal intensity
PPIPNAPLSPAPAVP | 0.5

molecular target: ScBbc1; test: as above
How it was run: as §1

Binder | SPOT peptide array binding signal intensity
PPIPNAPLSPAPAVP | ≤ 0

molecular target: ScBem1-D1; test: as above
How it was run: as §1

Binder | SPOT peptide array binding signal intensity
PPIPNAPLSPAPAVP | ≤ 0

molecular target: ScBzz1-D1; test: as above
How it was run: as §1

Binder | SPOT peptide array binding signal intensity
PPIPNAPLSPAPAVP | 4

molecular target: ScBzz1-D2; test: as above
How it was run: as §1

Binder | SPOT peptide array binding signal intensity
PPIPNAPLSPAPAVP | 7.5

molecular target: ScCyk3; test: as above
How it was run: as §1

Binder | SPOT peptide array binding signal intensity
PPIPNAPLSPAPAVP | 2.5

molecular target: ScFus1; test: as above
How it was run: as §1

Binder | SPOT peptide array binding signal intensity
PPIPNAPLSPAPAVP | ≤ 0

molecular target: ScHof1; test: as above
How it was run: as §1

Binder | SPOT peptide array binding signal intensity
PPIPNAPLSPAPAVP | ≤ 0

molecular target: ScHse1; test: as above
How it was run: as §1

Binder | SPOT peptide array binding signal intensity
PPIPNAPLSPAPAVP | 1.5

molecular target: ScLsb1; test: as above
How it was run: as §1

Binder | SPOT peptide array binding signal intensity
PPIPNAPLSPAPAVP | 2.5

molecular target: ScLsb2; test: as above
How it was run: as §1

Binder | SPOT peptide array binding signal intensity
PPIPNAPLSPAPAVP | 4.5

molecular target: ScLsb3; test: as above
How it was run: as §1

Binder | SPOT peptide array binding signal intensity
PPIPNAPLSPAPAVP | ≤ 0

molecular target: ScLsb4; test: as above
How it was run: as §1

Binder | SPOT peptide array binding signal intensity
PPIPNAPLSPAPAVP | ≤ 0

molecular target: ScMyo3; test: as above
How it was run: as §1

Binder | SPOT peptide array binding signal intensity
PPIPNAPLSPAPAVP | 2660

molecular target: ScMyo5; test: as above
How it was run: as §1

Binder | SPOT peptide array binding signal intensity
PPIPNAPLSPAPAVP | 1550

molecular target: ScNbp2; test: as above
How it was run: as §1

Binder | SPOT peptide array binding signal intensity
PPIPNAPLSPAPAVP | 7.5

molecular target: ScPex13; test: as above
How it was run: as §1

Binder | SPOT peptide array binding signal intensity
PPIPNAPLSPAPAVP | 7.63e-06

molecular target: ScRvs167; test: as above
How it was run: as §1

Binder | SPOT peptide array binding signal intensity
PPIPNAPLSPAPAVP | ≤ 0

molecular target: ScSho1; test: as above
How it was run: as §1

Binder | SPOT peptide array binding signal intensity
PPIPNAPLSPAPAVP | ≤ 0

molecular target: ScSla1-D1-D2; test: as above
How it was run: as §1

Binder | SPOT peptide array binding signal intensity
PPIPNAPLSPAPAVP | ≤ 0

molecular target: ScSla1-D3; test: as above
How it was run: as §1

Binder | SPOT peptide array binding signal intensity
PPIPNAPLSPAPAVP | 1.25

molecular target: SpAbp1-D1; test: as above
How it was run: as §1

Binder | SPOT peptide array binding signal intensity
PPIPNAPLSPAPAVP | ≤ 0

molecular target: SpBbc1; test: as above
How it was run: as §1

Binder | SPOT peptide array binding signal intensity
PPIPNAPLSPAPAVP | 0.5

molecular target: SpBzz1-D1; test: as above
How it was run: as §1

Binder | SPOT peptide array binding signal intensity
PPIPNAPLSPAPAVP | ≤ 0

molecular target: SpBzz1-D2; test: as above
How it was run: as §1

Binder | SPOT peptide array binding signal intensity
PPIPNAPLSPAPAVP | 0.5

molecular target: SpCyk3; test: as above
How it was run: as §1

Binder | SPOT peptide array binding signal intensity
PPIPNAPLSPAPAVP | 1

molecular target: SpHof1; test: as above
How it was run: as §1

Binder | SPOT peptide array binding signal intensity
PPIPNAPLSPAPAVP | ≤ 0

molecular target: SpHof1-2; test: as above
How it was run: as §1

Binder | SPOT peptide array binding signal intensity
PPIPNAPLSPAPAVP | 1

molecular target: SpHof1-3; test: as above
How it was run: as §1

Binder | SPOT peptide array binding signal intensity
PPIPNAPLSPAPAVP | 1

molecular target: SpHse1; test: as above
How it was run: as §1

Binder | SPOT peptide array binding signal intensity
PPIPNAPLSPAPAVP | 23

molecular target: SpLsb1; test: as above
How it was run: as §1

Binder | SPOT peptide array binding signal intensity
PPIPNAPLSPAPAVP | ≤ 0

molecular target: SpLsb4; test: as above
How it was run: as §1

Binder | SPOT peptide array binding signal intensity
PPIPNAPLSPAPAVP | ≤ 0

molecular target: SpMyo1; test: as above
How it was run: as §1

Binder | SPOT peptide array binding signal intensity
PPIPNAPLSPAPAVP | 946

molecular target: SpNbp2; test: as above
How it was run: as §1

Binder | SPOT peptide array binding signal intensity
PPIPNAPLSPAPAVP | ≤ 0

molecular target: SpPex13; test: as above
How it was run: as §1

Binder | SPOT peptide array binding signal intensity
PPIPNAPLSPAPAVP | ≤ 0

molecular target: SpRvs167; test: as above
How it was run: as §1

Binder | SPOT peptide array binding signal intensity
PPIPNAPLSPAPAVP | ≤ 0

molecular target: SpSla1-D1-D2; test: as above
How it was run: as §1

Binder | SPOT peptide array binding signal intensity
PPIPNAPLSPAPAVP | ≤ 0

molecular target: SpSla1-D3; test: as above
How it was run: as §1

Binder | SPOT peptide array binding signal intensity
PPIPNAPLSPAPAVP | ≤ 0
